# Reference: PubChem BioAssay AID1494158 (National Center for Advancing Translational Sciences (NCATS), 2020)
# Records with an inconclusive call do not appear. Active and inactive are the calls of the source. The call rests on the fitted dose curve.
# Experiment: VSV-G qHTS counterscreen for inhibitors of SARS-S pseudo-typed particle cell entry
# Conditions: VSV-G pseudotyped particle entry counterscreen, luciferase; series mostly up to 57.1 µM; activity, negative = inhibition: at the top concentration
Structure (SMILES),Potency,"activity, negative = inhibition"
O=C1c2c(O)ccc(O)c2C(=O)c2c(NCCNCCO)ccc(NCCNCCO)c21,0.171 µM (active),–
CN(C)CCOC(c1ccccc1)c1ccc(Br)cc1 (stereo not given),–,0% (inactive)
O=C(Nc1ccc([N+](=O)[O-])cc1Cl)c1cc(Cl)ccc1O,0.482 µM (active),–
COc1ccc2cc3[n+](cc2c1OC)CCc1cc2c(cc1-3)OCO2,17.1 µM (active),–
COc1cc2nccc(Oc3ccc(NC(=O)NC4CC4)c(Cl)c3)c2cc1C(N)=O,17.1 µM (active),–
CC(CN(C)C)CN1c2ccccc2CCc2ccccc21 (stereo not given),–,-27.2% (inactive)
Nc1ccn([C@@H]2O[C@H](CO)[C@@H](O)C2(F)F)c(=O)n1,0.171 µM (active),–
Cc1cc(C(C#N)c2ccc(Cl)cc2)c(Cl)cc1NC(=O)c1cc(I)cc(I)c1O (stereo not given),30.4 µM (active),–
CC[C@@]1(O)C(=O)OCc2c1cc1n(c2=O)Cc2c-1nc1ccccc1c2/C=N/OC(C)(C)C,0.0764 µM (active),–
CC[C@@]1(O)C(=O)OCc2c1cc1n(c2=O)Cc2cc3c([N+](=O)[O-])cccc3nc2-1,0.124 µM (active),–
CC(=O)Oc1ccccc1C(=O)Nc1ncc([N+](=O)[O-])s1,6.81 µM (active),–
COc1cc2nccc(Oc3ccc(NC(=O)C4(C(=O)Nc5ccc(F)cc5)CC4)cc3)c2cc1OC,21.5 µM (active),–
CCc1c2c(nc3ccc(OC(=O)N4CCC(N5CCCCC5)CC4)cc13)-c1cc3c(c(=O)n1C2)COC(=O)[C@]3(O)CC,–,0% (inactive)
O=c1c(C2CC(c3ccc(-c4ccc(Br)cc4)cc3)Cc3ccccc32)c(O)sc2ccccc12 (stereo not given),15.2 µM (active),–
COc1cc([C@@H]2c3cc4c(cc3C(O[C@@H]3O[C@@H]5CO[C@@H](c6cccs6)OC5[C@H](O)[C@H]3O)C3COC(=O)[C@@H]32)OCO4)cc(OC)c1O (stereo not given in full),0.857 µM (active),–
Nc1nc(Cl)nc2c1ncn2C1CC(O)C(CO)O1 (stereo not given),5.41 µM (active),–
CC(C)(C)c1ccc(C(=O)CCCN2CCC(OC(c3ccccc3)c3ccccc3)CC2)cc1,27.1 µM (active),–
C=CC1(C)CC(=O)C2(O)C(C)(O1)C(OC(C)=O)C(OC(=O)CCN(C)C)C1C(C)(C)CCC(O)C12C (stereo not given),–,0% (inactive)

Structure (SMILES),Potency,"activity, negative = inhibition"
CC(C)C(=O)Oc1ccc(CO)cc1[C@H](CCN(C(C)C)C(C)C)c1ccccc1,27.1 µM (active),–
CCCCN=C(N)N=C(N)N,–,-7.93% (inactive)
COc1ccc(Cc2nccc3cc(OC)c(OC)cc23)cc1OC,19.2 µM (active),–
CCCCCCCCCCCCCC[n+]1ccc(C)cc1,1.92 µM (active),–
COc1cc2c(cc1Cc1cccc(Cl)c1F)c(=O)c(C(=O)O)cn2[C@H](CO)C(C)C,0.215 µM (active),–
Cc1c(N)nc(C(CC(N)=O)NCC(N)C(N)=O)nc1C(=O)NC(C(=O)NC(C)C(O)C(C)C(=O)NC(C(=O)NCCc1nc(-c2nc(C(=O)NCCCN[C@@H](C)c3ccccc3)cs2)cs1)C(C)O)C(O[C@@H]1O[C@@H](CO)[C@@H](O)[C@H](O)[C@@H]1O[C@H]1O[C@H](CO)[C@@H](O)[C@H](OC(N)=O)[C@@H]1O)c1cnc[nH]1 (stereo not given in full),0.304 µM (active),–
CCC(C)(C)C(=O)O[C@H]1C[C@@H](C)C=C2C=C[C@H](C)[C@H](CC[C@@H]3C[C@@H](O)CC(=O)O3)[C@H]21,1.21 µM (active),–
CC(C)C[C@H](NC(=O)[C@H](CCc1ccccc1)NC(=O)CN1CCOCC1)C(=O)N[C@@H](Cc1ccccc1)C(=O)N[C@@H](CC(C)C)C(=O)[C@@]1(C)CO1,0.764 µM (active),–
Oc1c(Cl)cc(Cl)c(Cl)c1Cc1c(O)c(Cl)cc(Cl)c1Cl,2.71 µM (active),–
Cc1oncc1C(=O)Nc1ccc(C(F)(F)F)cc1,–,0% (inactive)
CCN(CC)CCNC(=O)c1c(C)[nH]c(/C=C2\C(=O)Nc3ccc(F)cc32)c1C,17.1 µM (active),–
COc1cccc2c1C(=O)c1c(O)c3c(c(O)c1C2=O)C[C@@](O)(C(=O)CO)C[C@@H]3O[C@H]1C[C@H](N)[C@H](OC2CCCCO2)[C@H](C)O1 (stereo not given in full),9.61 µM (active),–
CC(=O)N1CCN(c2ccc(OC[C@H]3CO[C@](Cn4ccnc4)(c4ccc(Cl)cc4Cl)O3)cc2)CC1,19.2 µM (active),–
COc1cccc2c1C(=O)c1c(O)c3c(c(O)c1C2=O)C[C@@](O)(C(C)=O)C[C@@H]3O[C@H]1C[C@H](N)[C@H](O)[C@H](C)O1,1.92 µM (active),–
N=C(N)c1ccc(OCCCCCOc2ccc(C(=N)N)cc2)cc1,21.5 µM (active),–
C[C@]12CC[C@H](O)C[C@H]1CCC1C2CC[C@]2(C)[C@@H](c3ccc(=O)oc3)C[C@H]3O[C@]132 (stereo not given in full),9.61 µM (active),–
O=C(Nc1ccc(Cl)cc1)Nc1ccc(Cl)c(C(F)(F)F)c1,9.61 µM (active),–
